Assay results published in PubChem BioAssay AID1159580 (chemical genetic matrix, 2015).
Where “and” joins values, the source holds several entries; their conditions need not be identical. Equal entries are not always repeated. Among all 5,500 compounds or so, about 2,000 (36%) were called active. Another 18% or so got no clear call; they are omitted. Cut-off read from the data, not from the text of the source: active = normalized growth mostly below about 0.91 (no sharp cut-off); inconclusive = no clear call, values can overlap the other calls; inactive = mostly above about 0.92. This is one part of the list.

Assay: chemical genetic growth profiling, strain panel (AID 1159580);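 note: tested at 20 µM; growth read once vehicle control cultures reached saturation at 30 °C; 1 = growth at the plate median or of vehicle wells; lower values mean less growth of the strain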
Details: S. cerevisiae deletion strains, growth OD

Measured: normalized growth

CC(C)c1cc2c(c(O)c1O)[C@@]1(C(=O)O)CCCC(C)(C)C1CC2 (stereo partly specified)
active: locus YAL026C, strain drs2, stronger effect = lower value 0.835 | locus YAL030W, strain snc1, stronger effect = lower value 0.917 | locus YBR009C, strain hhf1, stronger effect = lower value 0.775 | locus YCL011C, strain gbp2, stronger effect = lower value 0.908 | locus YCL016C, strain dcc1, stronger effect = lower value 0.886 | locus YDL192W, strain arf1, stronger effect = lower value 0.874 | locus YDR392W, strain spt3, stronger effect = lower value 0.24 | locus YER155C, strain BEM2 (second series), stronger effect = lower value 0.697 | locus YGL173C, strain kem1, stronger effect = lower value 0.885 | locus YGR229C, strain SMI1, stronger effect = lower value 0.207 | locus YHR013C, strain ard1, stronger effect = lower value 0.705 | locus YHR030C, strain SLT2, stronger effect = lower value 0.903 and 0.663 | locus YHR079C, strain IRE1, stronger effect = lower value 0.341 | locus YJL095W, strain BCK1 (second series), stronger effect = lower value 0.86 | locus YJL164C, strain tpk1, stronger effect = lower value 0.908 | locus YJL166W, strain qcr8, stronger effect = lower value 0.462 | locus YKL085W, strain MDH1 (second series), stronger effect = lower value 0.913 | locus YKL085W, strain MDH1, stronger effect = lower value 0.913 | locus YKR001C, strain vps1, stronger effect = lower value 0.866 | locus YLL041C, strain sdh2, stronger effect = lower value 0.664 | locus YLR027C, strain aat2, stronger effect = lower value 0.884 | locus YLR113W, strain HOG1, stronger effect = lower value 0.434 | locus YLR221C, strain rsa3, stronger effect = lower value 0.792 | locus YLR258W, strain gsy2, stronger effect = lower value 0.859 | locus YLR262C, strain YPT6 (second series), stronger effect = lower value 0.552 | locus YLR262C, strain YPT6, stronger effect = lower value 0.546 | locus YLR320W, strain mms22, stronger effect = lower value 0.809 | locus YLR418C, strain cdc73, stronger effect = lower value 0.642 | locus YMR058W, strain fet3, stronger effect = lower value 0.815 | locus YMR125W, strain sto1, stronger effect = lower value 0.827 | locus YMR205C, strain PFK2, stronger effect = lower value 0.873 | locus YMR307W, strain GAS1, stronger effect = lower value 0.472 | locus YNL071W, strain lat1, stronger effect = lower value 0.207 | locus YNL271C, strain bni1, stronger effect = lower value 0.908 | locus YNL298W, strain CLA4, stronger effect = lower value 0.874 | locus YOR070C, strain gyp1, stronger effect = lower value 0.92 | locus YOR231W, strain MKK1, stronger effect = lower value 0.394 | locus YPL051W, strain arl3, stronger effect = lower value 0.897 | locus YPL240C, strain hsp82, stronger effect = lower value 0.614 | locus YPL241C, strain CIN2, stronger effect = lower value 0.914 | locus YPL256C, strain CLN2, stronger effect = lower value 0.421
0.962 (inactive) and 0.657 (active): locus YJL095W, strain BCK1, stronger effect = lower value
inactive: locus YAL021C, strain ccr4, stronger effect = lower value 0.988 | locus YBL061C, strain skt5, stronger effect = lower value 0.953 | locus YBR021W, strain FUR4, stronger effect = lower value 1.01 | locus YBR023C, strain chs3, stronger effect = lower value 0.956 | locus YBR171W, strain sec66, stronger effect = lower value 0.975 | locus YBR229C, strain ROT2, stronger effect = lower value 1.01 | locus YBR231C, strain swc5, stronger effect = lower value 0.969 | locus YBR279W, strain paf1, stronger effect = lower value 0.948 | locus YCL029C, strain bik1, stronger effect = lower value 1.01 | locus YCL061C, strain MRC1, stronger effect = lower value 0.954 | locus YCL069W, strain vba3, stronger effect = lower value 0.998 | locus YCR088W, strain abp1, stronger effect = lower value 0.991 | locus YDL005C, strain med2, stronger effect = lower value 1 | locus YDL035C, strain GPR1, stronger effect = lower value 0.943 | locus YDL040C, strain nat1, stronger effect = lower value 0.99 | locus YDL074C, strain BRE1, stronger effect = lower value 0.946 | locus YDL101C, strain DUN1, stronger effect = lower value 1.01 | locus YDL134C, strain PPH21, stronger effect = lower value 0.993 | locus YDL185W, strain tfp1, stronger effect = lower value 0.998 | locus YDR001C, strain nth1, stronger effect = lower value 0.997 | locus YDR069C, strain doa4, stronger effect = lower value 0.923 | locus YDR101C, strain arx1, stronger effect = lower value 1.02 | locus YDR137W, strain rgp1, stronger effect = lower value 0.876 | locus YDR150W, strain NUM1, stronger effect = lower value 0.929 | locus YDR159W, strain sac3, stronger effect = lower value 0.902 | locus YDR162C, strain NBP2, stronger effect = lower value 0.851 | locus YDR195W, strain ref2 0.979 | locus YDR297W, strain sur2, stronger effect = lower value 0.982 | locus YDR318W, strain mcm21, stronger effect = lower value 0.959 | locus YDR334W, strain swr1, stronger effect = lower value 1 | locus YDR335W, strain msn5, stronger effect = lower value 0.988 | locus YDR388W, stronger effect = lower value 1 | locus YDR502C, strain sam2, stronger effect = lower value 0.972 | locus YEL003W, strain gim4, stronger effect = lower value 0.94 | locus YEL037C, strain rad23, stronger effect = lower value 0.992 | locus YEL061C, strain CIN8 (second series), stronger effect = lower value 0.993 | locus YEL061C, strain CIN8, stronger effect = lower value 0.968 | locus YER015W, strain faa2, stronger effect = lower value 0.987 | locus YER016W, strain bim1, stronger effect = lower value 0.971 | locus YER110C, stronger effect = lower value 1.03 | locus YER111C, strain swi4, stronger effect = lower value 0.975 | locus YER155C, strain BEM2, stronger effect = lower value 1.04 | locus YER167W, strain BCK2, stronger effect = lower value 0.981 | locus YFR010W, strain ubp6, stronger effect = lower value 0.944 | locus YGL078C, strain dbp3, stronger effect = lower value 0.957 | locus YGL086W, strain mad1, stronger effect = lower value 0.94 | locus YGL167C, strain pmr1, stronger effect = lower value 0.978 | locus YGL227W, strain vid30, stronger effect = lower value 1 | locus YGL240W, strain doc1, stronger effect = lower value 0.938 | locus YGL248W, strain PDE1, stronger effect = lower value 0.962 | locus YGL253W, strain hxk2, stronger effect = lower value 0.976 | locus YGR078C, strain PAC10, stronger effect = lower value 0.873 | locus YGR135W, strain pre9, stronger effect = lower value 0.969 | locus YGR252W, strain gcn5, stronger effect = lower value 0.903 | locus YHR027C, strain rpn1, stronger effect = lower value 0.956 | locus YHR079C, strain IRE1 (second series), stronger effect = lower value 1 | locus YHR094C, strain hxt1, stronger effect = lower value 1.01 | locus YHR129C, strain ARP1, stronger effect = lower value 0.921 | locus YHR142W, strain chs7, stronger effect = lower value 0.969 | locus YHR200W, strain rpn10, stronger effect = lower value 0.984 | locus YIL066C, strain RNR3, stronger effect = lower value 0.937 | locus YIL073C, strain SPO22, stronger effect = lower value 0.936 | locus YIL125W, strain kgd1, stronger effect = lower value 0.958 | locus YIR030C, strain dcg1, stronger effect = lower value 1.01 | locus YJL092W, strain hpr5, stronger effect = lower value 0.98 | locus YJL115W, strain asf1, stronger effect = lower value 1.01 | locus YJL129C, strain trk1, stronger effect = lower value 1.04 | locus YJL134W, strain LCB3, stronger effect = lower value 1.02 | locus YJL154C, strain vps35, stronger effect = lower value 1 | locus YJL168C, strain set2, stronger effect = lower value 1.01 | locus YJL187C, strain SWE1 (second series), stronger effect = lower value 0.973 | locus YJL187C, strain SWE1, stronger effect = lower value 0.972 | locus YJR043C, strain POL32, stronger effect = lower value 0.982 | locus YJR066W, strain TOR1, stronger effect = lower value 0.84 | locus YJR075W, strain HOC1, stronger effect = lower value 0.947 | locus YKL009W, strain mrt4, stronger effect = lower value 0.95 | locus YKL068W, stronger effect = lower value 1.02 | locus YKL160W, strain elf1, stronger effect = lower value 0.957 | locus YKR026C, strain gcn3, stronger effect = lower value 0.994 | locus YKR091W, strain srl3, stronger effect = lower value 0.988 | locus YLL001W, strain dnm1, stronger effect = lower value 0.984 | locus YLL026W, stronger effect = lower value 0.932 | locus YLR039C, strain RIC1, stronger effect = lower value 0.831 | locus YLR058C, strain SHM2, stronger effect = lower value 1 | locus YLR102C, strain apc9, stronger effect = lower value 1.01 | locus YLR268W, strain sec22, stronger effect = lower value 0.901 | locus YLR330W, strain CHS5, stronger effect = lower value 0.944 | locus YLR342W, strain FKS1 (second series), stronger effect = lower value 0.84 | locus YLR342W, strain FKS1, stronger effect = lower value 0.968 | locus YLR357W, strain rsc2, stronger effect = lower value 0.949 | locus YLR370C, strain arc18, stronger effect = lower value 0.974 | locus YLR371W, strain rom2, stronger effect = lower value 0.976 | locus YLR384C, strain iki3, stronger effect = lower value 1 | locus YML016C, strain PPZ1, stronger effect = lower value 0.994 | locus YML032C, strain rad52, stronger effect = lower value 0.993 | locus YML120C, strain ndi1, stronger effect = lower value 0.984 | locus YML124C, strain tub3, stronger effect = lower value 1.01 | locus YMR078C, strain ctf18, stronger effect = lower value 1 | locus YMR129W, stronger effect = lower value 0.99 | locus YMR223W, strain ubp8, stronger effect = lower value 0.964 | locus YMR231W, strain pep5, stronger effect = lower value 0.97 | locus YNL067W, strain RPL9B, stronger effect = lower value 0.972 | locus YNL153C, strain GIM3, stronger effect = lower value 0.985 | locus YNL183C, strain NPR1, stronger effect = lower value 0.9 | locus YNL209W, strain ssb2, stronger effect = lower value 0.962 | locus YNL233W, strain BNI4, stronger effect = lower value 0.955 | locus YNL248C, strain rpa49, stronger effect = lower value 0.98 | locus YNL250W, strain rad50, stronger effect = lower value 1.01 | locus YNL307C, strain MCK1, stronger effect = lower value 0.956 | locus YNL322C, strain KRE1 (second series), stronger effect = lower value 1.03 | locus YNR049C, strain mso1, stronger effect = lower value 0.997 | locus YNR052C, strain pop2, stronger effect = lower value 0.973 | locus YOL012C, strain htz1 0.721 | locus YOL147C, strain pex11, stronger effect = lower value 1.04 | locus YOR001W, strain rrp6, stronger effect = lower value 0.992 | locus YOR061W, strain CKA2, stronger effect = lower value 1 | locus YOR069W, strain VPS5, stronger effect = lower value 0.998 | locus YOR080W, strain dia2, stronger effect = lower value 0.987 | locus YOR083W, strain WHI5, stronger effect = lower value 0.965 | locus YOR106W, strain vam3, stronger effect = lower value 0.871 | locus YOR136W, strain idh2, stronger effect = lower value 1 | locus YOR144C, strain elg1, stronger effect = lower value 1.01 | locus YOR184W, strain ser1, stronger effect = lower value 0.964 | locus YOR265W, strain rbl2, stronger effect = lower value 0.982 | locus YOR270C, strain vph1, stronger effect = lower value 0.954 | locus YOR290C, strain snf2, stronger effect = lower value 0.945 | locus YOR316C, strain cot1, stronger effect = lower value 1.02 | locus YPL078C, strain atp4, stronger effect = lower value 1.01 | locus YPL106C, strain sse1, stronger effect = lower value 0.968 | locus YPR119W, strain clb2, stronger effect = lower value 1.03 | locus YPR141C, strain kar3, stronger effect = lower value 0.992 | locus YPR163C, strain tif3, stronger effect = lower value 0.964 | locus YPR167C, strain met16, stronger effect = lower value 1 | strain wtn01, stronger effect = lower value 0.936
